Hit rate of the full screen: of about 77,000 compounds, about 4,600 (6%) were called active. Another 1% or so got no clear call; they are omitted. Shown is part of a subset that was picked to be rich in actives. Unmarked numbers belong to inactive results.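 How the source made its calls: active means mean inhibition above about 93%, with at least 55% of replicates each passing it (limit read from the data, passing the limit was not always enough); inconclusive means only one of those two conditions holds; inactive means neither condition holds.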
experiment: T. cruzi intracellular proliferation inhibitors, primary screen, cell-based, beta-gal Tulahuen parasites, NIH3T3 host, luminescence (AID 624255); settings: T. cruzi beta-gal in NIH3T3, GalScreen luminescence, 90 h; at 8.34 µM; hits give high values

Row | Structure (SMILES) | inhibition
1 | O=C(C[C@H]1CC[C@H]2[C@@H](COC[C@H](O)CN2C(=O)c2ccncc2)O1)NCc1cc(F)cc(F)c1 | 43.6%
2 | CCCC(=O)Nc1ccc2c(c1)C(=O)N(C)C[C@@H](OC)[C@@H](C)CN(Cc1cncnc1)[C@@H](C)CO2 | -11%
3 | OC[C@@H]1[C@H](c2ccc(C#CC3(O)CCCC3)cc2)[C@H]2CN(Cc3cncnc3)CCCCN12 | 101% (active)
4 | O=C([C@H]1[C@H](CO)[C@H]2Cn3c(ccc(-c4ccccc4)c3=O)[C@@H]1N2Cc1cccnc1)N1CCOCC1 | 28.9%
5 | O=C(CCN1CCCCC1)NCC[C@H]1CC[C@@H](NC(=O)C2CCOCC2)[C@H](CO)O1 | 26.2%
6 | C[C@H](CO)N1C[C@H](C)[C@@H](CN(C)S(=O)(=O)c2cccc(F)c2)OCc2ccccc2-c2c(n(C)c3ccccc23)C1=O | 98% (active)
7 | C[C@@H]1CN([C@@H](C)CO)C(=O)c2cc(-c3ccc(C#N)cc3)cnc2O[C@H]1CN(C)C(=O)CN(C)C | 30.7%
8 | C[C@@H]1CN([C@H](C)CO)C(=O)CCCn2nncc2CO[C@@H]1CN(C)Cc1ccc(C(=O)Nc2ccccc2N)cc1 | 103% (active)
9 | Cn1cnc(S(=O)(=O)N2CC[C@@H]3[C@H]2c2cc(C#Cc4cccc(F)c4)ccc2N[C@@H]3CO)c1 | -22.2%
10 | CC(C)C#Cc1ccc2c(c1)O[C@@H](CN(C)C(=O)NC(C)C)[C@H](C)CN([C@H](C)CO)S2(=O)=O | 55.8%
11 | C[C@H](CO)N1C[C@H](C)[C@@H](CN(C)Cc2cccnc2)Oc2cc(C3=CCCC3)ccc2S1(=O)=O | 93.1%
12 | O=C(C[C@H]1CC[C@@H]2[C@H](COC[C@@H](O)CN2C(=O)Nc2cccc(F)c2)O1)NCc1ccccc1F | -36.9%
13 | Cc1noc(C)c1S(=O)(=O)Nc1ccc2c(c1)C(=O)N([C@@H](C)CO)C[C@@H](C)[C@H](CN(C)C(=O)Nc1cccc3ccccc13)O2 | -148%
14 | CNC(=O)C[C@H]1CC[C@@H]2[C@@H](COc3ccc(NC(=O)c4ccc(F)c(F)c4)cc3C(=O)N2C)O1 | -6.57%
15 | CNC(=O)C[C@H]1CC[C@H]2[C@H](COc3ccc(NC(=O)Nc4cccc(C)c4)cc3C(=O)N2C)O1 | 12.8%
16 | CC(=O)N1[C@H](CO)[C@H](c2ccc(-c3ccccc3)cc2)[C@H]1CNC(=O)C1CC1 | -0.382%
17 | C[C@@H]1CN([C@H](C)CO)S(=O)(=O)c2ccc(C#CC3CCCC3)cc2O[C@@H]1CN(C)C(=O)Cc1ccncc1 | 117% (active)
18 | O=C(Nc1ccc(F)cc1)N[C@H]1CC[C@H](CCn2cc(-c3ccc(F)cc3)nn2)O[C@@H]1CO | -16.9%

Source: PubChem BioAssay AID624255 (Broad Institute, 2012)
